For some of these results: Measured potencies and affinities stand elsewhere.
Experiments:
Set-up in all cases: scale not given: direction of the effect not stated beside the values
[1] = molecular target: Protein translocase subunit SecA (Escherichia coli (strain K12)) (UniProt P10408); assay: Assay to Identify E. coli SecA ATPase Inhibitors; assay type: functional; details: 30 µM
[2] = molecular target: T1, Ubiquitin-activating enzyme e1, putative (Leishmania donovani (strain BPK282A1)) (UniProt E9BSI1); assay: Leishmania donovani Ubiquitin Activating Enzyme (LdE1); assay type: functional; details: 30 µM
T1 sequence (whole entry): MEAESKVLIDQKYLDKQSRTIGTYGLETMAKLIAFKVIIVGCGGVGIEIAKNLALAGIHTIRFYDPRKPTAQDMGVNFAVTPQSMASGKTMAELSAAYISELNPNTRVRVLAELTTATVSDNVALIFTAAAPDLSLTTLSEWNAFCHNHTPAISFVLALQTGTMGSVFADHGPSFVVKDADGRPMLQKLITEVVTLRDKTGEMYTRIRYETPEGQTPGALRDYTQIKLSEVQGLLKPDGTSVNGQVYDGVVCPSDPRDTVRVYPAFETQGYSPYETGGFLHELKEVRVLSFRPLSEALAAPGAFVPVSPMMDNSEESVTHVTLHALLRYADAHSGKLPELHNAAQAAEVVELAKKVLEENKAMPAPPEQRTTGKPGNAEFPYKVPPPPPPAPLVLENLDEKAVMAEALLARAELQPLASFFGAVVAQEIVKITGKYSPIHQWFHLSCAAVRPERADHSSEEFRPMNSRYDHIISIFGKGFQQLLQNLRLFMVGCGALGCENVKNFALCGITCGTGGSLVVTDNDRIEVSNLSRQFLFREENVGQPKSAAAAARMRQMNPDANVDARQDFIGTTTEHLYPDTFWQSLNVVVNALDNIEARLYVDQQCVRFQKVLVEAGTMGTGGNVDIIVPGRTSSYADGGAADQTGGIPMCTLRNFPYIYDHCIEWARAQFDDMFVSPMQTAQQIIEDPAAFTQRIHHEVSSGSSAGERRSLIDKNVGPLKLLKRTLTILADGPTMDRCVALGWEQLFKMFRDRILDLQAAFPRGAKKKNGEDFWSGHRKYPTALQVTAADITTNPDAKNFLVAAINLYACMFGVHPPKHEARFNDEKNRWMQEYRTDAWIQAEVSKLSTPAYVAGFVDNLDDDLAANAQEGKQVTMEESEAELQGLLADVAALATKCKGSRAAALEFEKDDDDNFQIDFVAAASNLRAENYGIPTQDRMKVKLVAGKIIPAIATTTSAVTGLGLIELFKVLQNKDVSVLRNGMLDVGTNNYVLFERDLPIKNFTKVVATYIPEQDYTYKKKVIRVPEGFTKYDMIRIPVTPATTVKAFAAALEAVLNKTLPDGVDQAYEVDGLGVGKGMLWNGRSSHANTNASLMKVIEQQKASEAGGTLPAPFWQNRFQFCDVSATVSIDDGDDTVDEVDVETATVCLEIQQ

[3] = molecular target: AMP-activated protein kinase, AMPK (Homo sapiens) (UniProt P54646+O43741+P54619+Q9UGJ0+Q9Y478+Q13131+Q9UGI9); assay: AMP-dependent Kinase enzyme assay. An in vitro enzyme assay that detects ADP turnover that is directly proportional to AMPK activity. This uses naive AMPK that is activated during the assay with MK-8722; assay type: functional; details: 30 µM
[4] = molecular target: Sialic acid-binding Ig-like lectin 9 (Homo sapiens) (UniProt Q9Y336); assay: Hs-Siglec9 ALPHAscreen SOP 20170721; details: 10 µM
Trypanosoma cruzi = assay: Trypanosoma cruzi phosphomannomutase and mannose-1-phosphate guanylyltransferase assay; assay type: functional; details: 10 µM
[5] = molecular target: T2, Arginase-2, mitochondrial (Homo sapiens) (UniProt P78540); assay: in vitro enzyme assay to detect the production of urea directly proportional to the activity of Arginase II; assay type: functional; details: 33.3 µM; also: in the data most compounds retested in dose-response had high values
T2 sequence (whole entry): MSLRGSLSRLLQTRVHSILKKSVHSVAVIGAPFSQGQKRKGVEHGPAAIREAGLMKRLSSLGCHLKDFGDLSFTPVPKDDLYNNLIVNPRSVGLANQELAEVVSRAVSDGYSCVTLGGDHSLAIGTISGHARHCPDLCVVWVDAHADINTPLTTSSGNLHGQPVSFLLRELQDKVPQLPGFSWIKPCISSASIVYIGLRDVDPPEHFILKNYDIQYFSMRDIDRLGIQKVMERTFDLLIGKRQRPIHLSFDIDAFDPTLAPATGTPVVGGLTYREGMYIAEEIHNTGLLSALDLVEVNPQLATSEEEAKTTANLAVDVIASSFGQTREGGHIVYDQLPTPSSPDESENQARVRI

[6] = molecular target: T3, Proteasome subunit beta (Trypanosoma cruzi) (UniProt O96673); assay: Trypanosoma cruzi proteasome chymotrypsin-like activity (TcProtChymo) assay.; also: in the data most compounds retested in dose-response had high values; assay type: functional; details: 9.37 µM
T3 sequence (whole entry): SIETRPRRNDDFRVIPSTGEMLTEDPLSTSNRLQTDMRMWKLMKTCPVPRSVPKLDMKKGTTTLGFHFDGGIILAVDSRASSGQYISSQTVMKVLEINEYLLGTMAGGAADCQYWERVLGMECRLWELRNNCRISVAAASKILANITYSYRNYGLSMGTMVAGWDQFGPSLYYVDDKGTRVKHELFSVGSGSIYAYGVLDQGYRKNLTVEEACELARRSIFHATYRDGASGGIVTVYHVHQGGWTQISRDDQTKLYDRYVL

Homo sapiens = species: Homo sapiens; assay: To identify inhibition of the IFN signalling (Jak-Stat) pathway via expression of an eGFP reporter gene under the control of an IFN-stimulated response element (ISRE) containing MxA promoter.; assay type: functional; details: 30 µM
[7] = molecular target: T4, Tyrosyl-tRNA synthetase, putative (Trypanosoma cruzi (strain CL Brener)) (UniProt Q4DSP6); assay: Trypanosoma cruzi tyrosyl tRNA synthetase (TcYRS) _High Tyrosine SOP; assay type: functional; details: 30 µM; also: in the data most compounds retested in dose-response had high values
T4 sequence (whole entry): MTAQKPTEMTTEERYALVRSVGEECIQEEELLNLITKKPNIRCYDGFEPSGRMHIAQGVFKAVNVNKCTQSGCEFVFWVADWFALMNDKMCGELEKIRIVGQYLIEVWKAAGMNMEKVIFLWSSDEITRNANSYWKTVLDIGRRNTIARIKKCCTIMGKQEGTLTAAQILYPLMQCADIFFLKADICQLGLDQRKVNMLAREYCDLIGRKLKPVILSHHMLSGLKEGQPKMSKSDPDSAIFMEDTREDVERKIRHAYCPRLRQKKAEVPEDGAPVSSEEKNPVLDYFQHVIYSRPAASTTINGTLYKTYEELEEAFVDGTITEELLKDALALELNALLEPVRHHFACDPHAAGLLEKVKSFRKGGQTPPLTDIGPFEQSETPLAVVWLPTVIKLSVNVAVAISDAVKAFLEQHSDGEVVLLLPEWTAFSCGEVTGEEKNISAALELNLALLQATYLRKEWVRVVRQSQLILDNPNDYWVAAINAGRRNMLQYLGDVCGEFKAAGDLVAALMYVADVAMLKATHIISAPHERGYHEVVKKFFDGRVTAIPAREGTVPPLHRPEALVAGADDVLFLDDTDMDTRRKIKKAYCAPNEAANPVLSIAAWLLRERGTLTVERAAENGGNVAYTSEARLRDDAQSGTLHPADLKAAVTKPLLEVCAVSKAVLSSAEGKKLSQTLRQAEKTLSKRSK

[8] = molecular target: T4, Tyrosyl-tRNA synthetase, putative (Trypanosoma cruzi (strain CL Brener)); assay: Trypanosoma cruzi tyrosyl tRNA synthetase (TcYRS) SOP; assay type: functional; details: 30 µM
[9] = molecular target: Chromo domain-containing protein 1 (Saccharomyces cerevisiae (strain ATCC 204508 / S288c) (Baker's yeast)) (UniProt P32657); assay: ScCHD-1 Enzyme Inhibition Assay; assay type: functional; details: 30 µM; also: in the data most compounds retested in dose-response had high values
Chromo domain-containing protein 1 (Saccharomyces cerevisiae (strain ATCC 204508 / S288c) (Baker's yeast)), sequence (P32657 whole entry, the tested form may be a part): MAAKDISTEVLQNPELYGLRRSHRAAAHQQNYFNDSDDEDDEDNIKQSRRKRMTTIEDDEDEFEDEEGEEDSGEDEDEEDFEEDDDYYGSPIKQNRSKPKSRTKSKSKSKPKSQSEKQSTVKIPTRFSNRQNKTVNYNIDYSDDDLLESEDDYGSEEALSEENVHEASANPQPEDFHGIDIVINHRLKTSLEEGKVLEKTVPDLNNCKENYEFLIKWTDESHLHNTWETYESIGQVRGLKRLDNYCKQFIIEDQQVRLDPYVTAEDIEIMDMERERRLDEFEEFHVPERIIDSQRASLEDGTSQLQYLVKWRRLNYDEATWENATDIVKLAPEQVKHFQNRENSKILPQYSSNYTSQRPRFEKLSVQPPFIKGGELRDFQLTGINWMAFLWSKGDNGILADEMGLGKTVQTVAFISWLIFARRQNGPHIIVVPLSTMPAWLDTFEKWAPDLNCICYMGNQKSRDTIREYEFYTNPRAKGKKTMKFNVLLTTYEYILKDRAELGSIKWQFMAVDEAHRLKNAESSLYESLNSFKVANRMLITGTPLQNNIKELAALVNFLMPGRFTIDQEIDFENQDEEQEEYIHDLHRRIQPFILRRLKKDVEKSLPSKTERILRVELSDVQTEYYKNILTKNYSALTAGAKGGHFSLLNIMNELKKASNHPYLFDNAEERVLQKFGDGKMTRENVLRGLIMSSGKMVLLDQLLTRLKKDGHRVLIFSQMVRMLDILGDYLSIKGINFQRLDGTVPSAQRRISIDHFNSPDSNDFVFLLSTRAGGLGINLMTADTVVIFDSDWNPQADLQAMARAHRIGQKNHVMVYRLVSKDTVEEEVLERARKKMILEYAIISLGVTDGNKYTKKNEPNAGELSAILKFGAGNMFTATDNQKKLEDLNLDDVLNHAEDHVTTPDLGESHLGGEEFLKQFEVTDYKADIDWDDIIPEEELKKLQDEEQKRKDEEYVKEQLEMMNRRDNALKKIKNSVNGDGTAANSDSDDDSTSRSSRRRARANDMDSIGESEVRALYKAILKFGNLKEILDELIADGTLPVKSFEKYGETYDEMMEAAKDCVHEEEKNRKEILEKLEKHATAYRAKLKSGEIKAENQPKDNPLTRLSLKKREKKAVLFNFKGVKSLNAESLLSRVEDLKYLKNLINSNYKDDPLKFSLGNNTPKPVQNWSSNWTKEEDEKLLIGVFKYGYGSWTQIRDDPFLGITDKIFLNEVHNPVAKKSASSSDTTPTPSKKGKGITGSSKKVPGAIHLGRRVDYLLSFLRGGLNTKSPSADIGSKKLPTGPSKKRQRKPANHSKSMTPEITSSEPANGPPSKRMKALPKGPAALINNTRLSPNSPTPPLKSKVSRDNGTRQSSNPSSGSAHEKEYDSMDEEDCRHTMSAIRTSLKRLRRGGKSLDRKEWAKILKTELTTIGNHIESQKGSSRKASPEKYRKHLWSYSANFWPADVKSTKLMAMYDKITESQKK

Sialic acid-binding Ig-like lectin 9 (Homo sapiens), sequence (Q9Y336 whole entry): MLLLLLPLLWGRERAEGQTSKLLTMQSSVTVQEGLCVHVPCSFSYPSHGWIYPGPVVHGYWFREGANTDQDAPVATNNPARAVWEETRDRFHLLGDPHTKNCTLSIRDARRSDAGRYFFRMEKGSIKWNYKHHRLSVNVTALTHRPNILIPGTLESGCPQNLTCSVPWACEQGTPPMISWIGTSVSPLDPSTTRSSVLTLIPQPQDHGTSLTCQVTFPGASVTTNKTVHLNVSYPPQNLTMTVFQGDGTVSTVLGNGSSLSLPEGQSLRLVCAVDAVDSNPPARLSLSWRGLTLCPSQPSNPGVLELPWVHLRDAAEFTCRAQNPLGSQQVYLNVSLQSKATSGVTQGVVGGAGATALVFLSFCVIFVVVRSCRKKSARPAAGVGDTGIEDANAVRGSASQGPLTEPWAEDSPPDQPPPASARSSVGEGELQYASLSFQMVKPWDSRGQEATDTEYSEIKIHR
Protein translocase subunit SecA (Escherichia coli (strain K12)), sequence (P10408 whole entry): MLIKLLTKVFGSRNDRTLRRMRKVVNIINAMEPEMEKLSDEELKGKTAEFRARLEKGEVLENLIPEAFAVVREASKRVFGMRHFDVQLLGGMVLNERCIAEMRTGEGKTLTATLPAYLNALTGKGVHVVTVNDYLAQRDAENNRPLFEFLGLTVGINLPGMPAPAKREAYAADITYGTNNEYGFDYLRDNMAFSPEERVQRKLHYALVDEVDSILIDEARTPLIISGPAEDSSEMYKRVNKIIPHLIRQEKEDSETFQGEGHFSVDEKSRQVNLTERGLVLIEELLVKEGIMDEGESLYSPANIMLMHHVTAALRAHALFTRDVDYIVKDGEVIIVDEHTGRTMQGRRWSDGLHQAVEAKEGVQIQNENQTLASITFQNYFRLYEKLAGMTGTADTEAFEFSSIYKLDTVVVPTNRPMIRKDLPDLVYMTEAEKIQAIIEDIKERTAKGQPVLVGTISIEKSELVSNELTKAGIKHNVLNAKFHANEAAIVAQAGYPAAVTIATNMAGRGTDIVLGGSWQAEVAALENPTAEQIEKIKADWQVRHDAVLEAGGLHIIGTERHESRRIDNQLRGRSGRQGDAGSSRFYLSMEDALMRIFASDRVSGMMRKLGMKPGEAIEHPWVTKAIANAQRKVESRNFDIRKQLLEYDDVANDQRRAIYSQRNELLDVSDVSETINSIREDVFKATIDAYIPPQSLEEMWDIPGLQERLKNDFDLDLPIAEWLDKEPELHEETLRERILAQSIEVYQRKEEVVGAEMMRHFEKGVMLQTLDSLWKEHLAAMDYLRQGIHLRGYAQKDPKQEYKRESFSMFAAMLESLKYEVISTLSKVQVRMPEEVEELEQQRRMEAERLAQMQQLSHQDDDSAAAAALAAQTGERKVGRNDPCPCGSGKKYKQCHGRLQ

| SMILES | Percent Effect [1] [%] | Percent Effect [2] [%] | Percent Effect [3] [%] | Percent Effect [4] [%] | Percent Effect (Trypanosoma cruzi) [%] | Percent Effect [5] [%] | Percent Effect [6] [%] | Percent Effect (Homo sapiens) [%] | Percent Effect [7] [%] | Percent Effect [8] [%] | Percent Effect [9] [%] |
| --- | --- | --- | --- | --- | --- | --- | --- | --- | --- | --- | --- |
| Cc1nc(C(=O)N2CCCC(n3cncn3)C2)cs1 (stereo not given) | -1.23 | -1.27 | 3.74 | 3.18 | -0.718 | 2.8 | 4.63 | -1.7 | -38.5 | 5.06 | 0.874 |
| O=C(c1cnccn1)N1CCN(Cc2csc(-c3ccccc3)n2)CC1 | -3.77 | -2.7 | 9.72 | -0.413 | -6.04 | 0.185 | 0.898 | 19.6 | -4.95 | -1.22 | 7.87 |
| CC(C)c1cnc(CNc2c(F)cccc2-n2cccn2)o1 | 1.05 | -1.39 | -3.66 | 6.14 | 1.26 | 12.4 | 11.2 | -14.6 | -1.05 | 0 | 0.741 |
| Cc1cnn(CC2CCCN2C(=O)c2cccc(-n3cnnn3)c2)c1 (stereo not given) | -0.0058 | 2.53 | 6.56 | 4.88 | -1.79 | 6.08 | -0.573 | 13.2 | 2.46 | 1.27 | -1.78 |
| O=C(Nc1ccnc(OC2CCOC2)c1)C1CCC1 (stereo not given) | -2.23 | -4.17 | -0.181 | 4.31 | -6.32 | 1.32 | 13.3 | 5.01 | -2.1 | -5.13 | 6.48 |
